We go through 52 compounds from PubChem BioAssay AID624405 (Broad Institute, 2012).

The campaign covered roughly 1,900 compounds. About 250 (13%) were called active. Inconclusive results (about 4%) are left out.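 The calls were made as follows: active = fitted curve reaches 40% rescue activity at or below the top valid dose, in every test run; inconclusive = test runs disagree, some active and some inactive; inactive = every run misses the threshold or moves the wrong way.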 A selection follows. Entries with a potency or affinity are not part of this list.

The assay can be described thus: suppressors of statin myotoxicity in myotubes, dose response, cell-based, C2C12 myotubes, ATP luminescence, cherry pick (AID 624405).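 Also: myotubes are challenged with simvastatin at 10 µM to lower ATP.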 The conditions noted are these: C2C12 myotubes + simvastatin, 48 h, scaled: DMSO wells 0, geranylgeraniol wells 100; series mostly up to 19.5 µM.
In the case of `CCOC(=O)CC(=O)CSc1ncc(C(=O)OCC)c(N)n1`, the outcome was inactive.

Consider `CC(=O)N(C)c1ccc(NC(=O)Cc2cccc3ccccc23)cc1`, for which the outcome was inactive.

On to `C[C@H]1CN([C@@H](C)CO)C(=O)c2cccc(NS(=O)(=O)c3ccc(Cl)cc3)c2O[C@H]1CN(C)Cc1ccc(-c2ccccc2)cc1`, for which the outcome was inactive.

Regarding `COc1ccc(OCC(O)CN2C(=O)NC(C)(C)C2=O)cc1` (configuration not stated), the outcome was inactive.

`CN(C)CCCNc1ncnc2c1cnn2Cc1ccccc1Cl`: the result was inactive.

Regarding `Cc1ccc(CC(=O)c2ccc(Cl)cc2)cc1`, the outcome was inactive.

With `CNC(=O)Cn1ncc2c(C)n(Cc3ccc(C)cc3)c(C)c2c1=O`, the outcome was inactive.

With `COC(=O)c1cccc(OCC(O)Cn2ccnc2)c1` (configuration not stated), the outcome was inactive.

Consider `C[C@H]1CN([C@@H](C)CO)C(=O)Cc2cc(NS(=O)(=O)c3ccc(F)cc3)ccc2O[C@@H]1CN(C)Cc1ccc2c(c1)OCO2`, for which the result was inactive.

For the compound `C[C@H]1CN([C@@H](C)CO)C(=O)c2cccc(NC(=O)Nc3ccc4c(c3)OCO4)c2O[C@H]1CN(C)S(=O)(=O)c1ccc(Cl)cc1`, the outcome was inactive.

`C[C@@H]1CCCCO[C@@H](CN(C)CC2CCCCC2)[C@@H](C)CN([C@H](C)CO)C(=O)c2cc(NS(=O)(=O)c3ccc(F)cc3)ccc2O1`: the result was inactive.

As to `Cc1ccc(C(=O)NNC(=O)C2CCN(Cc3ccc(Cl)c(Cl)c3)CC2)cc1`, the result was inactive.

With `COc1ccc(CN(C)C[C@H]2Oc3ccc(NS(=O)(=O)c4ccc(F)cc4)cc3CC(=O)N([C@H](C)CO)C[C@H]2C)cc1`, the outcome was inactive.

Consider `C[C@@H]1CN([C@H](C)CO)C(=O)Cc2cc(NS(=O)(=O)c3ccc(F)cc3)ccc2O[C@H]1CN(C)CC1CCCCC1`, for which the outcome was inactive.

In the case of `COc1ccc(S(=O)(=O)Nc2ccc3c(c2)CC(=O)N([C@@H](C)CO)C[C@H](C)[C@@H](CN(C)Cc2ccccc2)O3)cc1`, the result was inactive.

Consider `C[C@H](CO)N1C[C@H](C)[C@@H](CN(C)CC2CCCCC2)Oc2ccc(NS(=O)(=O)c3ccc(Cl)cc3)cc2CC1=O`, for which the outcome was inactive.

In the case of `C[C@@H]1CN([C@H](C)CO)C(=O)Cc2cc(NS(=O)(=O)c3ccc(Cl)cc3)ccc2O[C@@H]1CN(C)Cc1ccc(C(F)(F)F)cc1`, the outcome was inactive.

As for `C[C@@H]1CN([C@H](C)CO)C(=O)Cc2cc(NS(=O)(=O)c3ccc(Cl)cc3)ccc2O[C@H]1CN(C)Cc1ccc2c(c1)OCO2`, the result was inactive.

Consider `COc1ccc(S(=O)(=O)Nc2ccc3c(c2)C(=O)N([C@H](C)CO)C[C@@H](C)[C@H](CN(C)S(=O)(=O)c2ccc(F)cc2)OCCCC[C@@H](C)O3)cc1`, for which the outcome was inactive.

For `CCn1c(CSc2nc3ccccc3[nH]2)n[nH]c1=S`, the result was inactive.

Consider `COc1ccc(S(=O)(=O)Nc2ccc3c(c2)CC(=O)N([C@@H](C)CO)C[C@@H](C)[C@H](CN(C)Cc2ccc(Oc4ccccc4)cc2)O3)cc1`, for which the result was inactive.

Take `COc1cc(C)c(C(C)C)cc1S(=O)(=O)NCCCn1ccnc1`: the outcome was inactive.

Turning to `COC(=O)c1sc(S(=O)(=O)Nc2ccc3cn[nH]c3c2)c(C(=O)OC)c1C`, the outcome was inactive.

Consider `C[C@H](CO)N1C[C@H](C)[C@H](CN(C)S(=O)(=O)c2ccccc2)OCCCC[C@H](C)Oc2ccc(NS(C)(=O)=O)cc2C1=O`, for which the outcome was inactive.

As for `COc1ccc(-n2c(SCC(=O)N3CCCCC3)nc(O)cc2=O)cc1`, the outcome was inactive.

As for `COc1cc2oc3ccccc3c2cc1N(CC(=O)N1CCCCC1)S(=O)(=O)c1ccc(C)cc1`, the result was inactive.

For the compound `CCOC(=O)N1CCN(C(=O)C2CC(c3ccccc3OC)=NO2)CC1` (configuration not stated), the result was inactive.

Take `Cn1ncc(Cl)c1C(=O)Nc1cccnc1`: the outcome was inactive.

For `O=C(O)C1CCCCC1C(=O)Nc1ccccn1` (configuration not stated), the outcome was inactive.

Consider `CC1CCN(C(=O)c2cc(F)c(F)cc2Cl)CC1`, for which the outcome was inactive.

As for `CCCCCCC(=O)N1CCN(c2cc3c(cc2F)c(=O)c(C(=O)O)cn3CC)CC1`, the outcome was inactive.

For the compound `CCOc1ccccc1Nc1nc(N)nc(Cl)c1CC`, the result was inactive.

`O=C(NCc1cccnc1)C1CC(=O)N(CCc2ccccc2)C1` (configuration not stated): the result was inactive.

As to `CCOC(=O)N1CCN(c2c(N3CCN(c4cc(C)ccc4C)CC3)c(=O)c2=O)CC1`, the result was inactive.

Turning to `C[C@H]1CN([C@@H](C)CO)C(=O)c2cccc(NS(=O)(=O)c3cccs3)c2O[C@@H]1CN(C)Cc1ccc(Oc2ccccc2)cc1`, the result was inactive.

Consider `C[C@H](CO)N1C[C@H](C)[C@@H](CN(C)Cc2ccc3c(c2)OCO3)Oc2ccc(NS(=O)(=O)c3ccc(F)cc3)cc2CC1=O`, for which the result was inactive.

With `CCCS(=O)(=O)N1CCCC(C(=O)N2CCN(c3ccccc3)CC2)C1` (configuration not stated), the outcome was inactive.

Regarding `COc1ccc(OC)c(CNC(=O)C2CCCN(c3nc4ccccc4o3)C2)c1` (configuration not stated), the outcome was inactive.

Consider `CN(C)c1nc(Oc2ccc(C(=O)OCC(=O)Nc3ccccc3)cc2)nc(N(C)C)n1`, for which the result was inactive.

As to `COc1ccc(C#Cc2ccc3c(c2)O[C@H](CN(C)C(=O)Nc2cccc(OC)c2)[C@@H](C)CN([C@H](C)CO)S3(=O)=O)cc1`, the outcome was inactive.

Take `C[C@H](CO)N1C[C@H](C)[C@H](CN(C)C(=O)Cc2ccccc2)OCCCC[C@H](C)Oc2ccc(NC(=O)Nc3ccc(C(F)(F)F)cc3)cc2C1=O`: the result was inactive.

On to `Cc1csc2nc(CNC(=O)c3cccc(C(F)(F)F)c3)cn12`, for which the outcome was inactive.

Turning to `O=C(NCC(=O)N(Cc1cccs1)C(C(=O)NC1CCCCC1)c1cccnc1)c1ccco1` (configuration not stated), the outcome was inactive.

As for `O=C(Nc1ccccc1Cl)N1C[C@H]2[C@@H](c3ccccc31)[C@@H](CO)N2Cc1ccccc1`, the result was inactive.

For `COc1ccc(N2C(=O)CSC23C(=O)Nc2ccccc23)cc1` (configuration not stated), the result was inactive.

As to `C[C@@H]1CCCCO[C@H](CN(C)S(=O)(=O)c2ccc(Cl)cc2)[C@H](C)CN([C@H](C)CO)C(=O)c2cc(NS(C)(=O)=O)ccc2O1`, the outcome was inactive.

As to `C[C@H](CO)N1C[C@H](C)[C@@H](CN(C)Cc2ccc(C(F)(F)F)cc2)Oc2ccc(NC(=O)C3CCCCC3)cc2CC1=O`, the result was inactive.

In the case of `CC(C)(C)n1nnnc1C(c1cccnc1)N1CCN(c2ccccc2F)CC1` (configuration not stated), the result was inactive.

For `N#Cc1ccc(C(=O)NCC(c2ccco2)N2CCCCC2)cc1` (configuration not stated), the outcome was inactive.

In the case of `CCOC(=O)c1sc(NCC2CCCO2)nc1C` (configuration not stated), the result was inactive.

As to `Cc1noc(C)c1S(=O)(=O)Nc1cccc2c1O[C@@H](CN(C)S(C)(=O)=O)[C@@H](C)CN([C@H](C)CO)C2=O`, the outcome was inactive.

Regarding `C[C@@H]1CN([C@@H](C)CO)C(=O)c2cccc(NC(=O)c3ccc(-c4nccs4)cc3)c2O[C@@H]1CN(C)Cc1ccc(C(F)(F)F)cc1`, the result was inactive.
